Assay results: PubChem BioAssay AID1053173 (Broad Institute, 2014)
Hit rate of the full screen: of about 1,500 compounds, about 390 (26%) were called active. How the calls were made is not given here. Only a sample is shown. Results with a measured potency or affinity are listed apart.

Target: Histone-lysine N-methyltransferase NSD2 (Homo sapiens) (UniProt O96028)
Experiment: blockers of NSD2 H4 peptide methylation – biochemical, AlphaScreen, cherry-picked samples, dose response (AID 1053173)
Settings: 120 min; series mostly up to 10 µM

Chain of Histone-lysine N-methyltransferase NSD2 (Homo sapiens) (O96028 whole entry, looked up): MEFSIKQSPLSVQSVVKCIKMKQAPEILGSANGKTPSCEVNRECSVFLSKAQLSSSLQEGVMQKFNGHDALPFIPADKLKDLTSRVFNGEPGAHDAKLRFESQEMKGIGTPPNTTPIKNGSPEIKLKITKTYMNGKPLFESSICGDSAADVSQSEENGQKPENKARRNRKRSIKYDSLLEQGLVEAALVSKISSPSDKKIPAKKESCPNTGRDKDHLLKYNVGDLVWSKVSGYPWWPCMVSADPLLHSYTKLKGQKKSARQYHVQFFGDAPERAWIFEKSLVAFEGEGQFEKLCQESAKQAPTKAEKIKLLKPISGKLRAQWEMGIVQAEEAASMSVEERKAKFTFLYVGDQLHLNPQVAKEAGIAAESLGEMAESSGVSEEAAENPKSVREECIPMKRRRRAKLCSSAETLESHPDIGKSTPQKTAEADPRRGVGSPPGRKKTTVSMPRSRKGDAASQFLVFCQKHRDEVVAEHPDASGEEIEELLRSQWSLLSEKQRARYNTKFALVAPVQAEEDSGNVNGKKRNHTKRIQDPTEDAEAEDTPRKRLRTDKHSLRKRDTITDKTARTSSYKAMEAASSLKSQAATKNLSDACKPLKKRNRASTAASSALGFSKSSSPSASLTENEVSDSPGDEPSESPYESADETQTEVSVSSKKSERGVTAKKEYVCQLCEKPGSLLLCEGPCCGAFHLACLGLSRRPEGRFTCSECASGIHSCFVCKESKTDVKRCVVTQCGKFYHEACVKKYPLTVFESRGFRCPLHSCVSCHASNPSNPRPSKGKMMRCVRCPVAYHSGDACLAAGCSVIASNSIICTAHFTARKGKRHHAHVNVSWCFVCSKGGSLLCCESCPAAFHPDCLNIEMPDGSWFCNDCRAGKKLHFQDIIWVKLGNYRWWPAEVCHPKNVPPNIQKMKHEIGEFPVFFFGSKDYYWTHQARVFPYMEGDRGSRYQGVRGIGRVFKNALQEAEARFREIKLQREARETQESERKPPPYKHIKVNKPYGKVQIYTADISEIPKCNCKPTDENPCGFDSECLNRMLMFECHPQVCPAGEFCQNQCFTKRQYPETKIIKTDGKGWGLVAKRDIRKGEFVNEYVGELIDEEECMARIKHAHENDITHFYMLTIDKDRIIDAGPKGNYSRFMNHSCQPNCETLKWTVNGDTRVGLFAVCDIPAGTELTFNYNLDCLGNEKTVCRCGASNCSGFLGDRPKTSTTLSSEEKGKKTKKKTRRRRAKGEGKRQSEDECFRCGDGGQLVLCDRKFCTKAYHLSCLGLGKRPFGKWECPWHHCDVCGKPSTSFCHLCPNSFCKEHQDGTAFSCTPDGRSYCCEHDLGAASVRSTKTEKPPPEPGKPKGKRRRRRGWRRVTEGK

outcome, inactive:
O=C(NC1=NCCS1)c1csc2ccccc12
O=C(Nc1cc(C(F)(F)F)ccc1N1CCCC1)C1CC(=O)N(Cc2ccccc2)C1 (stereo not given)
Cc1cc(C)c(NC(=S)N(C)C)cc1C
COc1ccc(C2/C(=C(\O)c3cccc(OC)c3)C(=O)C(=O)N2c2ccccn2)cc1 (stereo not given)
COc1ccc(C(=O)N[C@H](C(=O)NCc2ccc(C)cc2)C(C)C)cc1
Cc1ccc(C)c(S(=O)(=O)N2CCCOC2CNC(=O)C(=O)NCc2cccnc2)c1 (stereo not given)
Nc1c2c(=O)[nH]c(O)cc2nn1-c1ccccc1
COc1ccc(OC)c(C(=O)Nc2c(O)ccc3ccccc23)c1
O=c1[nH]c(CN2CCCCC2)ccc1O
Cc1cc(=O)n2[nH]c(-c3ccco3)nc2n1
Cc1onc(-c2c(Cl)cccc2Cl)c1C(=O)ONC(=O)c1cc(C(F)(F)F)cc(C(F)(F)F)c1
O=c1c2ccc([N+](=O)[O-])cc2sn1-c1ccccc1
O=[N+]([O-])c1ccc(-c2cccnc2)cc1
CCOc1ccccc1NCc1nnc(-c2ccccc2)o1
O=C(c1cc(-c2ccc(Cl)c(Cl)c2)on1)N1CCCCCC1
COc1ccc(C)cc1S(=O)(=O)Nc1ccccc1C
O=[N+]([O-])c1ccc(N(CC(O)CN2CCCCC2)S(=O)(=O)c2ccccc2)cc1 (stereo not given)
O=S(=O)(c1ccc2c(c1)nc1n2CCC1)N1CCOCC1
CCCc1nc2sc3ccccc3c(=O)c2c(=O)n1Cc1ccccc1
CCOc1ccccc1N(CC(=O)NCCc1ccc(OC)c(OC)c1)S(=O)(=O)c1ccccc1
COc1ccc(CCNc2c([N+](=O)[O-])ncn2C)cc1OC
COCc1[nH][nH]c(=O)c1C=NCC(=O)OC
N=C1C(c2nc(-c3ccc(F)cc3)cs2)=C(O)CN1Cc1ccc(Cl)cc1
CC(C)(C)c1[nH]nc2c1C(C1C=CCCC1)C(C#N)=C(N)O2 (stereo not given)
O=C(NC1CCCCC1)c1ccc(S(=O)(=O)NCc2ccco2)cc1
Cn1c(=O)c2c(-c3ccccc3)n(Cc3cccnc3)cc2n(C)c1=O
CCOC(=O)c1c(C)[nH]c(C(=O)NCCN2CCOCC2)c1C
O=C(CCCN1C(=O)/C(=C/c2cccs2)SC1=S)Nc1ccc(O)c(C(=O)O)c1
O=C(CCCN1C(=O)/C(=C/c2ccccc2)SC1=S)Nc1ccc(C(=O)O)c(O)c1
N=c1c(C(=O)NCc2ccco2)cc2c(=O)n3ccccc3nc2n1C1CCCC1
COc1cccc(CN2CCC(Oc3ccc(C(=O)N4CCCCC4)cc3)CC2)c1O
Cc1ccc(NC(=O)CN(C)CCOc2ccccc2)c([N+](=O)[O-])c1
CN1CCN(/N=C/c2nc(-c3ccccc3Cl)n3ccccc23)CC1
Cn1c(SCc2ccccc2C#N)nc2ccccc2c1=O
COc1cn(-c2ccccc2)nc1C(=O)NCc1ccccc1
C=CCSc1nnc(-c2ccc(Cl)cc2Cl)o1
CCOC(=O)C1=CN(c2cccc(F)c2)C=C(C(=O)OCC)C1c1cc(OC)c(O)c([N+](=O)[O-])c1
CCC1CC(CSc2ncn[nH]2)OC1=O (stereo not given)
COc1ccccc1CNC(=O)C(NC(=O)Nc1ccccc1)C(C)C (stereo not given)
CC(C)(C)/C=N/NC(=O)CNC(=O)c1ccc2c(c1)OCCO2
CS(=O)(=O)N(CC(=O)NCc1ccco1)c1ccc2c(c1)OCO2
COc1cc(NC(=O)COC(=O)CNC(=O)c2ccc(C)cc2)c(C)cc1[N+](=O)[O-]
CCOc1ccc(NC(=S)N2CCC(NC(=O)C3CCCCC3)CC2)cc1
Fc1ccc(NC(=S)Nc2ccc3nccnc3c2)cc1
S=C(Nc1ccc2nsnc2c1)N1CCCC1
Cc1ccc(NC(=S)Nc2cccc3cnccc23)cc1
CCc1ccc(NC(=S)Nc2cccc3cnccc23)cc1
COc1cc(/C=N/N2CCN(C3c4ccccc4-c4ccccc43)CC2)cc(OC)c1OC
Cc1ccc(CSc2nc3c(c(=O)[nH]2)C(c2ccncc2)C2=C(CCCC2=O)N3)cc1 (stereo not given)
CC(=O)c1cccc(NC(=O)c2csc(-n3nc(C)cc3C(F)(F)F)n2)c1
CCCC(C(=O)NC(C)(C)C)N(CC1CCCO1)C(=O)CNS(=O)(=O)c1ccc(F)cc1 (stereo not given)
CC(=O)Nc1ccc(SCCC2CCCCN2C)cc1 (stereo not given)
CCOc1ccc(-n2cnc3sc4c(c3c2=O)CCCC4)cc1
C[N+](C)(C)CCC(=O)N1C/C(=C/c2ccccc2)C(=O)/C(=C\c2ccccc2)C1
O=C(CN1C(=O)c2ccc([N+](=O)[O-])cc2C1=O)Nc1nnc(C2CC2)s1
Cc1ccc(NC(=O)c2cc([N+](=O)[O-])ccc2NCc2cccnc2)cc1Cl
CC(=O)N1CCc2cc(Br)cc(S(=O)(=O)NCCCN(C)Cc3ccccc3)c21
CN1CCC(=NNC(=O)c2cn(-c3ccccc3)nc2-c2ccccc2)CC1
Cc1ccccc1-c1noc(C23CC4CC(CC(C4)C2)C3)n1
CCOC(=O)C1CCCN(C(=O)c2ccc(OC(C)=O)cc2)C1 (stereo not given)
Cc1nnc(Sc2cc(NCCO)c([N+](=O)[O-])c3nonc23)s1
CC(C)CNC(=O)c1cnn2c(C(F)(F)F)cc(C(F)(F)F)nc12
Nc1c(Br)cc(Br)c2c1[nH]c(=O)c1ccccc12
CCOc1cc(N2CCOCC2)c(OCC)cc1NC(=O)c1cnccn1
COc1cc(/C=N/n2c(C)nnc2C)cc(OC)c1OC
O=C(c1ccccc1OCc1ccccc1Br)N1CCN(c2ncccn2)CC1
N#Cc1ccc(-c2ccco2)nc1SCc1ccccc1
CSc1nnc(-c2ccco2)c(-c2ccco2)n1
CCOC(=O)CC(NS(=O)(=O)c1ccc2[nH]cc(C(=O)O)c(=O)c2c1)c1ccc(OCC)c(OC)c1 (stereo not given)
O=C(/C=C/c1ccc(OCCCF)cc1)N1CCN(Cc2ccccc2)CC1
